Assay outcomes from PubChem.
HSF1 activator – increases HSF-1 driven luciferase reporter signal; NIH3T3-HGL HSF-1 luciferase reporter, MG132, 8 h; 100% = twice DMSO control signal; activation, % at 9 µM; hit rate 1.7% among 300,000; AID 504408;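 active = mean replicate activation of at least 50% with a set share of replicates each reaching 50%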;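 note: 0% = median of the neutral control wells and 100% = twice that signal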
HSP90 refold inh – blocks HSP90-mediated luciferase refolding in reticulocyte lysate | inhibition, % at 5.6 µM | Rabbit reticulocyte lysate, luciferase refolding luminescence, 3 h | hit rate 0.91% among 290,000;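 active = inhibition above the screen-wide mean plus 3 SD, computed separately per campaign, cut at about 16% in these data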;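 note: 0% = DMSO wells and 100% = 60 µM geldanamycin wells; inhibitors lower the luminescence because luciferase stays unfolded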
TROY signal inh – TROY signaling inhibition; hit rate 0.98% among 360,000; inhibition, % at 10 µM; Q293 LMP1-TROYcd NF-kB luciferase reporter, 4 h; AID 1347056;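 active = compounds whose plate-normalised and pattern-corrected inhibition of the luciferase reporter signal at the single screening dose is 50% or more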
HSF1 inh – HSF1 inhibition; NIH3T3-HGL HSE-luciferase, MG132-induced, luminescence 8 h; stronger effect = lower value; activity change, negative = inhibition, % at 7.5 µM (by protocol); hit rate 0.77% among 300,000;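 active = more than half of replicate wells show activity change below -50%, luminescence cut by over half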;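 note: luciferase reports HSF-1 transcriptional activity via heat shock element; 0% = median of DMSO wells and -100% = zero luminescence signal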
LMP1 NFkB inh – inhibitors of Epstein-Barr LMP1-induced NF-kappaB reporter; LMP1-induced NF-kappaB luciferase reporter cells, luminescence; inhibition, % at 12.5 µM; hit rate 0.69% among 350,000; in the data active = inhibition above about 41%;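 note: 0% = neutral control wells and 100% = reference inhibitor control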
TWEAK Fn14 block – blocks TWEAK-Fn14 interaction in a reporter cell assay. inhibition, % at 10 µM. TWEAK-stimulated Fn14 reporter cells, luciferase luminescence, 8 h. AID 1159606. hit rate 2% among 360,000; in the data active = inhibition above about 50%
* hit, by the source's call; ? = inconclusive; . = no result shown; ! = not confirmed by another sample. In the library only some 4.7% were active in any assay of this set; here they are far more common.

SMILES	HSF1 activator	HSP90 refold inh	TROY signal inh	HSF1 inh	LMP1 NFkB inh	TWEAK Fn14 block
CC(=O)N1C(=O)C2(NCC(C)N2)c2ccccc21 (stereo not given)	.	.	13.6	.	.	7.5
Cc1nc(NC(=O)CN2CCN(c3ccccc3F)CC2)sc1C(=O)N(C)C	-6.8	16.5*	-5.7	-2.6	19.7	3.8
C=CCN=C1NN=C(c2cc(C)n(CCOC)c2C)CS1	-12.3	4.6	13.9	-8.8	44.9*	40.5
O=C(Nc1ccc([N+](=O)[O-])cc1)C(c1ccccc1)c1ccccc1	.	.	42.7	.	0.5	12.1
Cn1cc(C(=O)N/N=C/c2cc(Br)cs2)c2ccccc21	60.3*	1.3	.	19.8	.	.
CC(C)(C)OC(=O)N(Cc1ccccc1)Cc1ccc(OCc2cccc(NC(=O)C3CC3)c2)cc1	.	.	17.1	.	10.2	57.5*
O=C(Cc1ccc([N+](=O)[O-])cc1)N1N=C(C2CC2)CC1(O)C(F)(F)F (stereo not given)	67.7*	2.1	-14.8	12.1	-0.8	7.0
O=C(Nc1ccc2c(c1)OCCO2)C1c2ccccc2OCC(=O)N1C1CC1 (stereo not given)	.	.	-1.1	.	.	4.2
COc1cc(/C=N/NC(=O)c2sc(N)c(C#N)c2C)ccc1O	27.1	2.2	7.7	8.1	-28.5	51.9*
CCCN1C(=O)S/C(=C\c2ccc(N3CCOCC3)o2)C1=O	92.6*	-1.9	-0.6	67.8	-1.5	46.6
O=C1NC[C@H](CCCCN2CCN(Cc3ccccc3)C(=O)C2=O)N(CCc2ccccc2)C1=O	.	.	13.2	.	.	14.6
CCOC(=O)C(C)Sc1nc(-c2cccs2)ccc1C#N (stereo not given)	19.6	-1.6	4.0	-4.8	59.6*	0.3
COc1ccc(-n2c(C)cc(/C=C3\C(=O)NN(c4ccccc4)C3=O)c2C)cc1	25.4	-8.2	-76.0	7.1	-11.3	2.2
Cc1ccc(-c2nnc(N3CCN(C(=O)COc4cccc(C)c4)CC3)c3ccccc23)cc1	30.1	8.2	34.8	3.9	15.7	-12.1
CC(=O)Nc1ccccc1	.	.	-5.1	.	1.5	-57.8
O=C(NCCc1ccccn1)c1ccc(OC2CCN(Cc3ccccn3)CC2)cc1	-32.3	3.2	49.5	-28.4	-9.2	29.1
C[C@H](O)CNC(=O)c1[nH]cnc1C(=O)Nc1cccc(Cl)c1	.	.	-2.7	.	3.9	-0.6
COc1ccc(OC)c2sc(NC(=O)C3=COCCO3)nc12	6.8	-1.9	-21.5	5.5	4.4	3.3
COc1cc(C2CC(=O)Nc3cc(C)c(C)cc32)cc(OC)c1OC (stereo not given)	10.1	2.8	8.4	-2.1	2.7	21.6
Cn1c(=O)oc2cc(S(=O)(=O)N3CCCC(C(=O)NCCN4CCOCC4)C3)ccc21 (stereo not given)	.	30.3*	4.2	.	-11.5	-14.5
CC1=CC2=C(OC1N(C)C)c1cccc3cccc(c13)C2=O (stereo not given)	63.3*	0.6	24.4	35.3	4.2	5.3
COc1cccc(CNc2ncnc3ccc(-c4c(C)noc4C)cc23)c1	.	.	30.2	.	?	79.5*
Cc1oc(=O)c(NC(=O)c2ccc(Cl)cc2)cc1C(=O)c1ccccc1	83.3*	0.1	-19.3	49.2	-3.6	-9.9
Cc1csc(NC(=O)c2cc3c(s2)CCC3)n1	54.0*	2.7	-46.7	12.9	-29.6	68.0*
C=CCn1c(C)cc(C2=NNC(=NC(C)(C)C)SC2)c1C	31.1	4.9	27.6	9.7	57.3*	83.1*
SMILES	HSF1 activator	HSP90 refold inh	TROY signal inh	HSF1 inh	LMP1 NFkB inh	TWEAK Fn14 block
COC(=O)c1cc(=O)n(-c2ccc(F)cc2)c(=Nc2ccc(F)cc2)s1	56.9*	-0.8	28.6	48.4	4.0	50.1*
COc1cc2c(cc1OC)C1CCc3cc4c(cc3C1N=C2)OCO4 (stereo not given)	.	.	-49.3	.	-4.1	-62.8
O=C(Nc1ccc(Cl)cn1)Nc1ccc(Cl)cn1	28.1	0.3	-44.2	9.0	-7.5	-26.5
Cc1ccc(OCC(=O)N2CCN(c3nnc(-c4ccc(C)cc4)c4ccccc34)CC2)cc1	24.6	3.4	59.2*	9.2	19.6	51.1*
CCn1nc(C)cc1C(=O)NC1CCCc2c1cnn2-c1ccc(C)c(C)c1 (stereo not given)	-2.4	8.0	55.5*	3.6	18.0	34.6
O=C(NC1CCCCC1)c1n[nH]c2c1CCCCC2	.	.	83.3*	.	53.7*	99.1*
CC(=O)c1ccc(NC(=O)c2ccc(C)c(Br)c2)cc1	56.0*	-0.6	-49.8	32.3	-24.8	-20.4
COCCNC(=O)C1CCCN(C(=O)c2ccc3c(c2)C(C)(C)CCC3(C)C)CC1 (stereo not given)	.	.	5.3	.	.	-7.5
COc1ccc(N2CCN(CC(O)COCCOc3ccc(Br)cc3)CC2)cc1 (stereo not given)	-74.4	-0.8	9.5	-65.7*	4.4	-2.2
CC(=O)Nc1sc(C)c(C)c1C(=O)OCCOc1ccccc1	61.7*	1.8	-32.9	30.8	-19.5	-35.6
COc1ccc(C(C)(O)c2nc(-c3ccc(N(C)C)cc3)cs2)cc1 (stereo not given)	.	.	-8.8	.	.	1.5
CC(C)(C)S(=O)N1Cc2cc(C(=O)NCc3ccc(Oc4ccccc4)cc3)nc(-c3cccc(-c4cc5ccccc5o4)c3)c2[C@@H]1CCO (stereo not given in full)	.	.	13.8	.	.	-21.4
Cc1ccc(NC(=O)c2ccccn2)c(Br)c1	57.8*	-1.1	-34.9	30.4	-8.2	15.0
O=C(CCl)NC1CCCc2ccccc21 (stereo not given)	-11.5	-2.0	0.1	-1.3	-1.4	50.0*
CCOC(=O)c1ccc(-c2ccc(/C=N/NC(=O)CN(c3ccccc3Cl)S(C)(=O)=O)o2)cc1	38.7	1.2	19.9	14.4	-43.8	70.9*
N#CC(=C=[N-])c1nc2ccccc2nc1-[n+]1cccc(NC(=O)c2ccc(F)cc2)c1	-18.8	0.5	.	-0.7	.	.
CC(=O)Oc1ccc2ccccc2c1C(NC(=O)Cc1ccccc1)c1ccc(Cl)cc1 (stereo not given)	-9.4	2.3	36.2	8.8	-6.0	54.7*
Cc1cccc(-c2cccc(NC(=O)C3CCCN(C(=O)c4ocnc4C)C3)c2)c1 (stereo not given)	41.4	2.8	-29.1	15.7	-4.7	-7.0
COc1ccc(-c2nn(CCC(=O)O)cc2/C=C/C(=O)O)cc1[N+](=O)[O-]	8.8	6.8	64.8*	3.2	0.9	-3.3
CNCCNC[C@H](Cc1cccc2ccccc12)NCCc1ccccc1	.	.	11.3	.	-2.5	-14.0
Cc1cc(Br)cn2c(Cc3ccccc3)c(C3CCCCC3)nc12	.	.	25.2	.	.	36.4
Cc1cccc2sc(NNC(=O)c3ccc(S(=O)(=O)N4CC(C)CC(C)C4)cc3)nc12 (stereo not given)	-11.4	6.2	51.0*	-15.7	37.6	63.8*
